In the library only some 2% were active in any assay of this set; here they are far more common.
Abeta rescue = restores growth of yeast expressing A-beta42 peptide. yeast expressing A-beta42, growth rescue, OD600, 48 h; response scale: 0% DMSO, 100% iron-clioquinol control. Potency, µM (highest dose often 46.1 µM), most hits filed as activators. 410,000 tested, 0.063% active; note: nearly all actives have a fitted effect of over 55% in size
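Growth rescue measured by 600 nm absorbance after 48 h yeast culture at 30 C with compound. Values normalized between DMSO and an equimolar ferric chloride plus clioquinol control.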
GRP78 ERSR act = inducers of ER stress response in human glioma cells | U87-MG GRP78 promoter luciferase reporter, 16 h | Potency, µM, for inactives: top-dose activation, hits mostly activators | 420,000 tested, 0.02% active; note: series mostly up to about 76 µM; % of control where 0% means no effect; nearly all actives have a fitted effect of over 35% in size
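ERSR induction read as luciferase luminescence (Bright-Glo, 10 min at room temperature) in stably transfected human U87-MG glioma cells exposed to compounds for 16 h, using GRP78 as sensor.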
TDP-43 yeast inh = TDP-43 toxicity inhibition in yeast | Potency, µM (top dose mostly 46.1 µM), inactives show at the highest dose growth rescue (activation), usual class: activators | TDP-43 expressing yeast growth rescue, BacTiter-Glo, 24 h | 410,000 tested, 1.8% active; note: % of control where 0% means no effect; nearly all actives have a fitted effect of over 50% in size
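Yeast expressing TDP-43 (pregrown in raffinose, seeded at OD600=0.02 in galactose medium) exposed to compounds 24 hr at 30 deg C. Growth read by BacTiter-Glo luminescence; rescue of toxicity appears as increased signal.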
aSyn rescue = rescues yeast growth from alpha-synuclein toxicity; AID 652106; Potency, µM (doses to about 46.1 µM), for the others: top-dose growth rescue (activation), actives largely listed as activators; 370,000 tested, 0.14% active; Yeast expressing alpha-synuclein, growth rescue, BacTiter-Glo, 24 h; note: % of control where 0% means no effect; nearly all actives have a fitted effect of over 65% in size
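Galactose-induced alpha-syn yeast (OD600=0.02, raffinose-pregrown) + pinned cpd, 24 hr, 30 deg C; growth by BacTiter-Glo luminescence. Growth restoration scores as activation.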
MBNL1-CUG inh = MBNL1-poly(CUG) RNA binding inhibition; Potency, µM (highest dose often 57.5 µM), for inactives: at the top dose activity change, negative = inhibition, usual class: inhibitors; Q9NR56; 280,000 tested, 0.036% active; AID 2675; TR-FRET MBNL1-His/biotin-(CUG)12 binding, 665/545 ratio; active = well fitted inhibition curve with a large enough effect in the signal ratio, with a control signal flat, not every such curve was filed as active; inconclusive = small, poorly fitted or top-dose-only effect, or effect the other way, or a change in a side signal; inactive = no such curve, though single readings can be large or run the other way; the % refers to the signal ratio; note: % is set by controls: 0 for no effect and ±100 for the full control effect
Target sequence (Q9NR56 whole entry, looked up): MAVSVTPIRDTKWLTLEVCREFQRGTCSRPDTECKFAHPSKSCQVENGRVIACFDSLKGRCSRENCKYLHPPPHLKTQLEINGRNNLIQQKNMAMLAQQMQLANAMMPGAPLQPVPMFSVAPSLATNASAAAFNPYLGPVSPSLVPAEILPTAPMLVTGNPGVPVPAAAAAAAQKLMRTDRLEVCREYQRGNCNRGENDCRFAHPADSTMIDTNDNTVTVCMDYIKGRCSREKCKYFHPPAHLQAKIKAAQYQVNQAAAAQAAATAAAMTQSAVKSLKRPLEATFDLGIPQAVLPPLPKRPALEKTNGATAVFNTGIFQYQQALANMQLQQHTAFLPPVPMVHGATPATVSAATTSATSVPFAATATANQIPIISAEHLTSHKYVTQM
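TR-FRET readout: Ex 340 nm, 665/545 nm emission ratio, normalized to buffer-only (basal) and MBNL1-(CUG)12 controls. Complex of MBNL1-His with Biotin-(CUG)12, compounds 92 nM–58 uM, incubated 60 min at room temperature.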
FUS yeast rescue = rescues growth of FUS-expressing yeast. Potency, µM (series often up to 76.6 µM), most hits filed as activators. 390,000 tested, 0.24% active. AID 1347120. S. cerevisiae FUS-expressing, growth rescue, OD600, 24 h;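 note: plate controls were DMSO vehicle for no effect and reference control for full effect; nearly all actives have a fitted effect of over 55% in size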
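Quantitative HTS measuring growth restoration of FUS-toxic yeast. Galactose-induced cells (OD 0.005) were exposed 24hr at 30C to compounds at several concentrations, then absorbance at 600 nm was recorded.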
* hit, by the source's call; i = inactive; u = inconclusive; x = no result shown; [ ] = remark or other dose. Unless noted, calls come from the whole dose curve; as a rule, active = well fitted curve in the direction sought with a large enough effect; inconclusive = small, poorly fitted or top-dose-only effect, or another doubt; inactive = no such curve, though single readings can be large; an effect the other way counts as inactive or inconclusive. Potency is the fitted concentration of half-maximal effect.

SMILES	Abeta rescue	GRP78 ERSR act	TDP-43 yeast inh	aSyn rescue	MBNL1-CUG inh	FUS yeast rescue
CCN=c1scc(C)n1/N=C/c1cc(Br)c(O)c(Br)c1	i	10%	3.2µM*	-18%	1%	i
C/C(=N\Nc1ccc(F)cc1F)c1ccccc1O	i	5%	13µM*	2%	-2%	i
CCCCN(C)C(=O)c1sc(=O)n(Cc2cc(Cl)ccc2OC)c1C	i	-2%	u	10%	x	i
Cc1ccc(C)n1-c1sccc1C(=O)O	i	-5%	-12%	3%	12%	13µM*
COc1ccc(OC)c(NC2c3ncccc3C(=O)N2Cc2ccco2)c1 (configuration not stated)	i	-2%	-8%	2%	-1%	35µM*
CCOC(=O)[C@]12CCCC=C1N(Cc1ccc(Cl)cc1Cl)C(=O)[C@H](CC(=O)N1CCN(C(=O)c3ccco3)CC1)C2	i	x	16µM*	29%	x	18µM*
O=C(OC12CCCN(C1)/C(=C/c1cccc(Cl)c1)C2)c1cccc(F)c1 (configuration not stated)	x	x	x	x	x	i
COc1ccccc1-c1cc(C(=O)N2CCN(c3ccccc3)CC2)no1	i	3%	18µM*	11%	7%	u
NCCN1CCN(S(=O)(=O)c2ccc3c(c2)CCN3C(=O)C2CCC2)CC1	x	x	x	x	x	i
CC1(C)Cc2cccc(C(=O)Nc3ccc(Cl)cc3)c2O1	i	-4%	18µM*	-18%	4%	i
COc1ccccc1CNS(=O)(=O)c1ccc(Cl)s1	i	-3%	13µM*	16%	-4%	i
CS(=O)(=O)c1ccc(C(=O)OCc2nnc(-c3ccc(Cl)cc3)o2)cc1[N+](=O)[O-]	i	u	18µM*	-24%	u	u
N#CC1=C2SCN(Cc3ccco3)CN2C(=O)CC1c1ccc(Cl)cc1 (configuration not stated)	i	-3%	-12%	-4%	4%	20µM*
Cc1sc2ncnc(N(C)Cc3cccs3)c2c1C	i	0%	13µM*	12%	-2%	i
Cc1ccc([C@H]2C(C(=O)O)=CC[C@@H](c3cccc(Cl)c3)N2S(=O)(=O)c2ccc(C)cc2)cc1	i	-2%	26%	-1%	x	i
COc1cc(C(=O)Sc2ccc(C)cc2)cc(OC)c1OC	i	7%	28µM*	-21%	-5%	x
Cc1noc(NS(=O)(=O)c2ccc(N/C=C\C(=O)c3ccncc3)cc2)c1C	i	0%	9%	2%	u	i
COc1ccc2nc3cccc(OC)c3nc2c1	u	8%	22µM*	6%	u	i
COc1ccc(OC)c(-c2ccnc(-n3ncc(C(=O)N(C)CCc4ccccn4)c3C)n2)c1	x	0%	x	x	x	x
COc1cccc(=O)c2c(C)n(C)c(C)c12	i	-8%	25%	0%	u	28µM*
O=[N+]([O-])c1cc(-c2ccc(/C=N/n3cnnc3)o2)ccc1Cl	i	-3%	u	6%	u	i
C#CCOCCOCCOCCNc1nc(N2CCN(C(=O)CCCCCCCCCCNC(=O)[C@H]([C@@H](C)CC)n3cc(CCCCCN)nn3)CC2)nc(N2CCN(C(=O)CCCCCCCCCCNC(=O)[C@@H]([C@H](C)O)n3cc(C)nn3)CC2)n1	i	-10%	u	-53%	x	13µM*
COc1ccc(Cn2cc(CN3[C@@H](CC(C)C)COc4cccc(F)c4S3(=O)=O)nn2)cc1	x	x	x	x	x	i
COc1ccc(C/C(N)=N/OC(=O)c2ccc(Cl)cc2)cc1	i	-2%	u	-16%	-6%	i
O=C(CN1CCc2onc(-c3cccc(-n4cc(CO)nn4)c3)c2C1=O)N1CCOCC1	x	x	x	x	x	i
SMILES	Abeta rescue	GRP78 ERSR act	TDP-43 yeast inh	aSyn rescue	MBNL1-CUG inh	FUS yeast rescue
CC(=O)Nc1cccc2c1Cc1cc([N+](=O)[O-])ccc1-2	i	-3%	10%	9%	x	x
NC(=O)C1CCN(C(=S)c2ccc(-c3ccc(Br)cc3)o2)CC1	i	2%	-8%	-5%	20%	i
C/C(=C\c1ccco1)CN1CCOc2ccc(C(C)(O)COc3ccccc3)cc2C1 (configuration not stated)	x	3%	x	x	x	x
CC(C)(O)c1[nH]c2ccc(C(F)(F)F)cc2c1C(C)(C)O	u	2%	14µM*	4%	-6%	i
CCCn1ccc2c(OCC(=O)Nc3ccc(NC(C)=O)cc3)cccc2c1=O	i	-2%	-4%	-6%	x	i
Nc1c(Cl)cnc(C(Cl)(Cl)Cl)c1Cl	i	-2%	13µM*	0%	-2%	i
N#Cc1ccc(NC2c3ccccc3CC2O)cc1 (configuration not stated)	i	-5%	15%	11%	x	x
Nc1c(C(=O)N2CCCCC2)sc(=S)n1-c1ccccc1	i	-1%	19%	-19%	u	i
CS(=O)(=O)c1ncc(Cl)c(C(=O)Nc2ccc(OC(F)F)cc2)n1	i	-15%	x	13%	18%	i
O=C(C1CCN(S(=O)(=O)c2ccc(Cl)s2)CC1)N1CCN(c2ccccc2)CC1	i	-4%	14µM*	21%	x	x
c1csc(-c2csc(-c3cccs3)n2)c1	i	-1%	13µM*	0%	u	i
COc1cc(Nc2nc(-c3ccccc3)c3cc(C)ccc3n2)cc(OC)c1OC	i	-5%	20µM*	-24%	-3%	i
CCn1nc(C)cc1C(=O)NCC1Cc2cc(C)cc(-c3ccccc3C(=O)OC)c2O1 (configuration not stated)	x	-3%	x	x	x	x
CN1c2ccccc2Oc2nnc(Cl)cc21	i	-6%	11µM*	16µM*	u	i
O=C(NC1CCN(Cc2ccccc2)CC1)c1ccccc1OCc1ccccc1	i	-4%	6%	3%	-9%	i
Cc1cnc(SCc2ccccn2)nc1C1CCCN(Cc2ccsc2)C1 (configuration not stated)	x	-3%	x	x	x	x
N#Cc1ccncc1Sc1ccc(Cl)cc1	i	-5%	18µM*	22%	3%	i
FC(F)(F)c1nnc2c(Sc3ccccn3)nc3ccccc3n12	i	12%	16µM*	-2%	20%	i
O=c1c2ccccc2n(Cc2ccco2)n1[C@@H](Cc1ccccc1)Cn1cc(-c2ccc(-c3ccccc3)cc2)nn1	x	x	x	x	x	18µM*
CC(=O)c1sc(Nc2nc3cc4c(cc3s2)OCO4)nc1C	i	-2%	-12%	0%	13%	i

Screening data (PubChem BioAssay)
